The text below walks through data of PubChem BioAssay (NCATS).

Records with an inconclusive call do not appear. A call without a number means that no potency is given here. Calls of active or inactive are those of the source. Calls follow the shape of the dose curve; as a rule, active = well fitted inhibition curve with a large enough effect; inconclusive = small, poorly fitted or top-dose-only effect; inactive = flat fitted curve, though single readings scatter.

Sequence of Voltage-gated inwardly rectifying potassium channel KCNH2 (Homo sapiens) (Q12809 whole entry, looked up): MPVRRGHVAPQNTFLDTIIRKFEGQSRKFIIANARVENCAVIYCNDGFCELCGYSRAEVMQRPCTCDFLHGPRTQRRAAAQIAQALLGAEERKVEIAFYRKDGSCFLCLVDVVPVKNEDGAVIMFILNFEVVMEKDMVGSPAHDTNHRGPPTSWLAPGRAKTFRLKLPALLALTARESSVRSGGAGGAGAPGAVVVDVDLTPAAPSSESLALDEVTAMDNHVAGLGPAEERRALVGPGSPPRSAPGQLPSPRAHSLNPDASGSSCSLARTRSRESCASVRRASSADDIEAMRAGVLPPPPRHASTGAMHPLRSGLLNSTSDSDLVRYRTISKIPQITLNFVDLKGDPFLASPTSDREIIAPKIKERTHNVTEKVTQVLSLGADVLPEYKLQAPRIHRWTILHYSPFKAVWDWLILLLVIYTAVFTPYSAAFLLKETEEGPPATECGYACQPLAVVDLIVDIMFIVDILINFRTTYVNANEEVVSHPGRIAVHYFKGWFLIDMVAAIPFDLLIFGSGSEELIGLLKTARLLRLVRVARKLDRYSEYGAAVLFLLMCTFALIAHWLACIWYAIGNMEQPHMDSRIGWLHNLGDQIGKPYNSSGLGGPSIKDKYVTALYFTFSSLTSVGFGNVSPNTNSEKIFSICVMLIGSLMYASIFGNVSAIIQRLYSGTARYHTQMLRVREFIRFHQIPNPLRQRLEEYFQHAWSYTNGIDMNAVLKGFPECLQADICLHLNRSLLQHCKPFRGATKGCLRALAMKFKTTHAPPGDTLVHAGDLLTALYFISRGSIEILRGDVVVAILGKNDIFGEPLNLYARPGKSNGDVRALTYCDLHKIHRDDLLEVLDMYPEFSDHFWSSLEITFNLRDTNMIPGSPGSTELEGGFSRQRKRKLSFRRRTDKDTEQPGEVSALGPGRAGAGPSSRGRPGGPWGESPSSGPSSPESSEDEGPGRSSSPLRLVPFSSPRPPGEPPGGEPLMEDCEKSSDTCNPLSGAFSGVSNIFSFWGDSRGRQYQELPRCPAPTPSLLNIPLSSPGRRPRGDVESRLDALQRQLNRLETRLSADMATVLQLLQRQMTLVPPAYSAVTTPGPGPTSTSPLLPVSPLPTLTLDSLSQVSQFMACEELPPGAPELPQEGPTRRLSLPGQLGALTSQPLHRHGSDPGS
Sequence of Luciferin 4-monooxygenase (Photinus pyralis) (P08659 whole entry, looked up): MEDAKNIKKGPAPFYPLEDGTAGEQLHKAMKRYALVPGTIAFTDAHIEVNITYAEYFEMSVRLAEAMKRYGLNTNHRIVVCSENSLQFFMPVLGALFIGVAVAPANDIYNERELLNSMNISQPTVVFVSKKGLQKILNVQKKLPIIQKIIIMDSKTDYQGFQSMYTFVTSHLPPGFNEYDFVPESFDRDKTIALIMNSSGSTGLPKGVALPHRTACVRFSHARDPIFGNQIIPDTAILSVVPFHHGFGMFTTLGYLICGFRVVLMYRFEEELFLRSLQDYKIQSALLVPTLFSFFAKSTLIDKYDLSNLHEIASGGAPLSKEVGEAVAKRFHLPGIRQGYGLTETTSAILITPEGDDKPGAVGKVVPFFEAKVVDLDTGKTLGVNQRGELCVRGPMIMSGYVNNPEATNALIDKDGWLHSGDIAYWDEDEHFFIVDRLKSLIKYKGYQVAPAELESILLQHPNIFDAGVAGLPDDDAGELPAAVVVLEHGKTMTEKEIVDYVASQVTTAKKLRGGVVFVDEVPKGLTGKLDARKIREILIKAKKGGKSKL

For the first assay, the target named is Voltage-gated inwardly rectifying potassium channel KCNH2 (Homo sapiens) (UniProt Q12809). The experiment in a line: qHTS Assay for Small Molecule Inhibitors of the Human hERG Channel Activity (AID 588834).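 Also: lower thallium flux fluorescence means stronger hERG block; nearly all actives have a fitted effect of over 50% in size.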 Also: potency is read from the fitted curve at half-maximal effect. As to conditions: U2OS BacMam hERG, FluxOR thallium flux fluorescence; series mostly up to 46.1 µM. The gist of the method:
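Kinetic FDSS fluorescence; U2OS + hERG BacMam (~100 virus particles/cell); FluxOR Tl+ flux; ~10 min cpd; AC50 (Hill).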
In general terms: Quantitative high-throughput screening tests each substance at several concentrations.
In the case of `CCN[C@@H]1C[C@H](N)[C@@H](OC2OC(CN)=CCC2N)[C@H](O)[C@H]1O[C@H]1OC[C@](C)(O)[C@H](NC)[C@H]1O` (some centres undefined), the Potency result is “inactive”.

`CC(C)Cn1cnc2c1c(=O)n(C)c(=O)n2C`: the Potency entry was “inactive”.

Consider `NS(=O)(=O)c1cc2c(cc1Cl)NC(CC1CCCC1)NS2(=O)=O` (centres undefined), for which the Potency entry is “inactive”.

Consider `CC(C)[C@@H]1CC[C@@H](C)CC1=O`, for which the Potency result was “inactive”.

Regarding `CCN1CCN(C(=O)N[C@@H](C(=O)N[C@@H]2C(=O)N3C(C(=O)O)=C(CSc4nnnn4C)CS[C@H]23)c2ccc(O)cc2)C(=O)C1=O`, the Potency result was “inactive”.

As for `CCC(Cc1c(I)cc(I)c(N)c1I)C(=O)O` (centres undefined), the Potency result is “inactive”.

In the case of `O=[N+]([O-])c1ccc(/C=N\O)o1`, the Potency entry was “inactive”.

`O=C1OC2(c3ccccc31)c1cc(Br)c(O)c(Br)c1Oc1c2cc(Br)c(O)c1Br`: the Potency was 5.62 µM (active).

Take `N#C/C(=C1\SCC(c2ccccc2Cl)S1)n1ccnc1` (centres undefined): the Potency entry is “inactive”.

`CC(CNC1CCCCC1)OC(=O)c1ccccc1` (centres undefined): the Potency entry is “inactive”.

As to `O=C1c2cccc3c2[C@H](CCC3)CN1[C@@H]1CN2CCC1CC2`, the Potency was 12.6 µM (active).

In the case of `CCCCCCCCCCC[C@@H](C[C@@H]1OC(=O)[C@H]1CCCCCC)OC(=O)[C@H](CC(C)C)NC=O`, the Potency result was “inactive”.

With `CCCCN1C[C@H](O)[C@@H](O)[C@H](O)[C@H]1CO`, the Potency result is “inactive”.

For the molecule `CC(O)Cn1cnc2c1c(=O)n(C)c(=O)n2C` (centres undefined), the Potency entry was “inactive”.

In the case of `CCCCC(CC)CN1CN(CC(CC)CCCC)CC(C)(N)C1` (centres undefined), the Potency is 4.47 µM (active).

Take `CC(=C(CCOC(=O)C(C)C)SSC(CCOC(=O)C(C)C)=C(C)N(C=O)Cc1cnc(C)nc1N)N(C=O)Cc1cnc(C)nc1N`: the Potency result is “inactive”.

Turning to `CC(C)n1c(/C=C/[C@@H](O)C[C@@H](O)CC(=O)O)c(-c2ccc(F)cc2)c2ccccc21`, the Potency result was “inactive”.

Consider `C[C@H]1[C@H]2CC[C@H]3[C@@H]4CC=C5C[C@@H](N(C)C)CC[C@]5(C)[C@H]4CC[C@]23CN1C`, for which the Potency entry was “inactive”.

For the molecule `C[C@@H](O)[C@H]1C(=O)N2C(C(=O)O)=C([C@H]3CCCO3)S[C@H]12`, the Potency result is “inactive”.

As to `O=C(Oc1cccc2cccnc12)c1ccccc1`, the Potency entry is “inactive”.

With `O=C1OC(CN2CCOCC2)CN1/N=C/c1ccc([N+](=O)[O-])o1` (centres undefined), the Potency result was “inactive”.

As for `COc1cc(C(=O)N2CCCCCCC2)cc(OC)c1OC`, the Potency result is “inactive”.

As to `C[C@]12CCC(=O)C=C1C=C[C@@H]1[C@@H]2CC[C@@]2(C)[C@H]1CC[C@@]21CCC(=O)O1`, the Potency entry was “inactive”.

As to `CC(C)(Cc1c[nH]c2ccccc12)NCC(O)COc1ccccc1C#N` (centres undefined), the Potency is 2.82 µM (active).

With `CC(=O)OCC1=C(C(=O)O)N2C(=O)[C@@H](NC(=O)CSc3ccncc3)[C@H]2SC1`, the Potency result is “inactive”.

`COc1ccc(S(=O)(=O)N2c3ccc(Cl)cc3[C@@](O)(c3ccccc3Cl)[C@H]2C(=O)N2CCC[C@@H]2C(N)=O)cc1OC`: the Potency result is “inactive”.

Regarding `CCN(CC)CCOC(=O)C(Cc1cccc2ccccc12)CC1CCCO1` (centres undefined), the Potency is 7.94 µM (active).

On to `CCOC(=O)[C@H](CCc1ccccc1)N[C@@H](C)C(=O)N1[C@H](C(=O)O)C[C@@H]2CCC[C@@H]21`, for which the Potency entry is “inactive”.

In the case of `CN(C)CCOC(=O)C(c1ccccc1)C1(O)CCCC1` (centres undefined), the Potency entry is “inactive”.

As for `C[C@H]1O[C@@H](O[C@H]2CC[C@@]3(C)[C@H](CC[C@@H]4[C@@H]3C[C@@H](O)[C@]3(C)[C@@H](C5=CC(=O)OC5)CC[C@]43O)C2)C[C@H](O)[C@@H]1O[C@H]1C[C@H](O)[C@H](O[C@H]2C[C@H](O)[C@H](O[C@@H]3O[C@H](CO)[C@@H](O)[C@H](O)[C@H]3O)[C@@H](C)O2)[C@@H](C)O1`, the Potency entry is “inactive”.

Consider `N[C@H](C(=O)O)[C@@H](O)c1ccc(O)c(O)c1`, for which the Potency result is “inactive”.

As to `CCc1cc(Cl)c(OC)c(C(=O)NC[C@@H]2CCCN2CC)c1O`, the Potency was 2.82 µM (active).

For `NC(N)=NN=C(/C=C/c1ccc([N+](=O)[O-])o1)/C=C/c1ccc([N+](=O)[O-])o1`, the Potency is 0.0891 µM (active).

In the case of `CCC1NC(=O)c2cc(S(N)(=O)=O)c(Cl)cc2N1` (centres undefined), the Potency result is “inactive”.

Take `CCO[C@@H]1O[C@H](C(COCc2ccccc2)OCc2ccccc2)[C@H](OCc2ccccc2)[C@H]1O` (some centres undefined): the Potency entry was “inactive”.

The next assay has as its target Luciferin 4-monooxygenase (Photinus pyralis) (UniProt P08659). Kind of assay: Biochemical firefly luciferase enzyme assay for NPC (AID 624030).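 Also: purified P. pyralis luciferase at 10 nM with luciferin and ATP substrate; nearly all actives have a fitted effect of over 70% in size.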 As to conditions: purified P. pyralis luciferase, luminescence, 5 min; series mostly up to 58.6 µM. The method in brief: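 Counter-screen for direct inhibition of the luciferase enzyme by approved-drug library compounds, run at 10 nM enzyme in 50 mM Tris acetate (final). Luminescence was read within 5 min of enzyme-buffer addition and normalized to PTC124 versus DMSO (0%).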
Consider `CC(C)Cn1cnc2c1c(=O)n(C)c(=O)n2C`, for which the Potency entry is “inactive”.

Regarding `COc1cc(C(=O)N2CCCCCCC2)cc(OC)c1OC`, the Potency result is “inactive”.

Turning to `CC(C)(Cc1c[nH]c2ccccc12)NCC(O)COc1ccccc1C#N` (centres undefined), the Potency entry is “inactive”.

In the case of `CCc1cc(Cl)c(OC)c(C(=O)NC[C@@H]2CCCN2CC)c1O`, the Potency result is “inactive”.
